From PubChem BioAssay (NCI)
The panel holds about 83,000 compounds, 20% with a hit somewhere; the sample as a whole holds those more often.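 Single-concentration screen, 48 h exposure, 96-well plates. Endpoint: percent growth. Below 10 = active.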 Calls of active or inactive are those of the source.

What follows are compounds tested on NCI-H322M lung (assay: NCI-60 one-dose screen, 48 h (100 = growth as untreated, 0 = no growth, -100 = all killed)). Settings: 10 µM unless noted.
Protocol: Growth inhibition of the NCI-H322M human Non-Small Cell Lung tumor cell line is measured as a screen for anti-cancer activity. Cells are grown in 96 well plates and exposed to the test compound for 48 hours. Compounds are tested at a single concentration, which is 10^-5 M for most compounds. The reported endpoint is percent growth (GI% or GIPRCNT), where numbers from 0 - 100% represent growth inhibition, and numbers from -100% - 0 represent cell death. For example, a value of 40 represents 60% growth inhibition. A value of 0 means no net growth occurred over the course of the experiment. A value of -40 indicates 40% of cells at the beginning of the experiment died by the end of the experiment. A value of -100 means all cells are dead at the end of the experiment.
NCI-60 Human Tumor Cell Lines Screen was performed using the standard one-dose NCI protocol, which is described in more detail at https://dtp.cancer.gov/discovery_development/nci-60/default.htm.
Compounds with GIPRCNT values below 10 were considered active. Activity score was based on GIPRCNT using the following formula: […]
Score is 0 for GIPRCNT values of 100 or above, 50 for GIPRCNT values of 0, and 100 for GIPRCNT values of -100.
In the case of `COc1cc(/C=C/C(=O)c2ccc(Cl)cc2)cc(CN2CCCCC2)c1O`, the growth was 91.6% (inactive).
With `CC(=O)c1ccc(NC(=O)Nc2ccc(S(=O)(=O)Nc3ccc(Cl)nn3)cc2)cc1` the growth was 95.8% (inactive).
With `Cc1nc(Nc2cn[nH]c2C(=O)Nc2ccc(CN3CCN(C)CC3)cc2)c2ccsc2n1` the growth was 88.1% (inactive).
For `CCCCCCn1c(=N)n(CC(O)COc2cccc(C)c2)c2ccccc21` (stereo not given), the growth was -42.8% (active).
In the case of `COc1cc(/C=C2\Oc3cc(OCCCN4CCCC4)ccc3C2=O)cc(OC)c1`, the growth was 77.1% (inactive).
In the case of `COC(=O)c1ccc(NC(=O)CSc2nc3ccccc3c(=O)n2-c2ccccc2)cc1`, the growth was 103% (inactive).
For `O=c1oc2ccc(-c3ccc(F)cc3F)cc2c(=O)n1-c1cccc(C(F)(F)F)c1`, the growth was 4.41% (active).
`CC[C@]1(O)C[C@@H]2CN(CCc3c([nH]c4ccccc34)[C@@](C(=O)OC)(c3cc4c(cc3OC)N(C)[C@H]3[C@@](O)(C(=O)OC)[C@H](OC(=O)CCCBr)[C@]5(CC)C=CCN6CC[C@]43[C@@H]65)C2)C1` was tested, and the growth was 38.7% (inactive).
For `NC(CCl)=NCCC[C@H](N)C(=O)O`, the growth was 99.5% (inactive).
In the case of `COc1ccc(C(=O)C2CC2c2ccc(Cl)cc2)cc1` (stereo not given), the growth was 82.7% (inactive).
`COC(=O)c1c2c(c(C)[n+]([O-])c1C)C(=O)C(NCc1ccc(Br)cc1)=CC2=O` was tested, and the growth was 28.7% (inactive).
`C=C(C)CCC(C)N1CCC(N2CCC(C(=O)NCCc3ccccc3)CC2)CC1` (stereo not given) was tested, and the growth was 81% (inactive).
`COC(=O)/C(=C\c1c(C)[nH]c2ccccc12)S(=O)(=O)c1ccccc1` was tested, and the growth was 47.5% (inactive).
With `COc1ccc(C(O)(CCC(C)C)C(CN2CCOCC2)c2ccc(Cl)cc2)cc1` (stereo not given) the growth was 88.3% (inactive).
For `OC(CNC1CCCCC1)Cn1c2ccc(I)cc2c2cc(I)ccc21` (stereo not given), the growth was 75.8% (inactive).
In the case of `Cc1cc(OC(=O)c2ccc([N+](=O)[O-])cc2)nc2[nH]c(=O)sc12`, the growth was 110% (inactive).
`CN1C(=O)N(C)C2C1NN=c1s/c(=C\c3ccc(Cl)cc3Cl)c(=O)n12` (stereo not given) was tested, and the growth was 38.3% (inactive).
In the case of `COc1ccc(N(C)c2nc(N)nc3sc4c(c23)CCCC4)cc1`, the growth was 52.6% (inactive).
`COc1ccc(Nc2nc(N/N=C/c3ccc(O)cc3)nc(Nc3ccc([N+](=O)[O-])cc3)n2)cc1` was tested, and the growth was 110% (inactive).
In the case of `CCOC(=O)C1=C(C)c2ccc(OC)c(OC)c2C1`, the growth was 99.2% (inactive).
In the case of `CCOC(=O)c1sc(-c2ccc(OS(=O)(=O)c3cccs3)c(C=O)c2)nc1C`, the growth was 47.3% (inactive).
For `COc1ccc(C2=C(c3cccc(OC)c3)C(=O)c3ccc(C)nc3C2=O)cc1`, the growth was 76.4% (inactive).
With `COc1cc(C2C3=C(COC3=O)N(CCO)c3cc4c(cc32)OCCO4)cc(OC)c1O` (stereo not given) the growth was 51.6% (inactive).
With `CC(C)C[C@H](C(=O)N[C@@H](C)C(N)=O)N1CC=CCN(O)S1(=O)=O` the growth was 135% [5 µM] (inactive).
With `COc1ccc(-c2nsc3c2NC(=O)CC3c2cccc(OC)c2)cc1` (stereo not given) the growth was 57% (inactive).
In the case of `CC(=O)c1ccc(Cc2ccc(C(C)=O)s2)s1`, the growth was 92.1% (inactive).
In the case of `O=S(=O)(Nc1ncccn1)c1ccc(NC2Nc3nc4ccccc4nc3S2)cc1` (stereo not given), the growth was 97.7% (inactive).
With `CNCCNc1nc2ccccc2c2c(=O)c3cc(OC)ccc3sc12` the growth was 38.8% (inactive).
With `Cc1cccc(NC(=O)c2sc3nc4c(cc3c2N)CCCC4)c1C` the growth was 42.4% (inactive).
In the case of `O=C(Nc1ccc(Cl)cc1F)c1cc(F)ccc1O`, the growth was 8.54% (active).
`COc1cc(OC)cc(N2C(=O)N(Cc3ccc(C(C)(C)C)cc3)c3ccccc3S2(=O)=O)c1` was tested, and the growth was 83.3% (inactive).
For `O=C(Nc1ccc(Cl)cc1)N1CCN(c2ccc3nncn3n2)CC1`, the growth was 29.8% (inactive).
`O=S1(=O)N(Cc2ccccc2)[C@@H](Cc2ccccc2)[C@H](O)[C@H](O)[C@H](Cc2ccccc2)N1Cc1ccccc1` was tested, and the growth was 12.6% (inactive).
With `S=C1CCCC(=S)N1` the growth was 107% (inactive).
For `CCCCN1CCN(c2ccc3nc(-c4ccc5nc(-c6ccc(OC)c(OC)c6)[nH]c5c4)[nH]c3c2)CC1`, the growth was 10.1% (inactive).
`CCCCCCc1cc2cc(-c3csc(/C=C/c4ccccc4)n3)c(=O)oc2cc1O` was tested, and the growth was 63.9% (inactive).
For `COc1ccccc1C(=O)/C=C/c1ccccc1`, the growth was 86.1% (inactive).
With `CN=c1ccc2nc3ccc(N)cc3sc-2c1` the growth was 42% (inactive).
For `Cc1ccc(F)cc1NC(=O)c1cc(Cl)ccc1Nc1ccccc1`, the growth was 62.4% (inactive).
In the case of `COc1ccc(/C=C2\N=C(c3ccccc3)N(c3ccc(-c4nc5ccc(C)cc5s4)cc3)C2=O)cc1`, the growth was 60.3% (inactive).
